Values without a mark were called inactive. The source made the active and inactive calls. Calls come from the whole dose curve; as a rule, active = well fitted curve in the direction sought with a large enough effect in the repeat runs; inconclusive = weak or mixed curves; inactive = flat fitted curve, though single readings scatter.
Assay: qHTS assay to test for compound auto fluorescence at 535 nm (green) in HEK293 cells (AID 720680)
Conditions: green autofluorescence 485/535 nm; series mostly up to 91.3 µM
% is set by controls: 0 for no effect and ±100 for the full control effect.

Compound | outcome | fluorescence, % of fluorescein
CC(C)(O)CCCC1=CCC(C=O)CC1 (configuration not stated) | inactive | 
CCOC(=O)COc1ccc2c(C)c(CCN(CC)CC)c(=O)oc2c1Cl | inactive | 
NNC(=O)OCc1ccccc1 | inactive | 
C=COCCCCO | inactive | 
C[C@@H]1NC(=O)[C@@H](N)CNC(=O)[C@H](C2CCNC(N)=N2)NC(=O)/C(=C/NC(N)=O)NC(=O)[C@H](CNC(=O)C[C@@H](N)CCCN)NC1=O (some centres not stated) | inactive | 
COc1cc(OC)cc(OC)c1 | inactive | 
COc1cc(C(=O)NC2CCCNC2)cc(OC)c1OC (configuration not stated) | inactive | 
Cc1nc2ccc(Cl)cc2[nH]1 | inactive | 
CCN1CCN(C(=O)N[C@@H](C(=O)N[C@@H]2C(=O)N3C(C(=O)O)=C(CSc4nnnn4C)CS[C@H]23)c2ccc(O)cc2)C(=O)C1=O | inactive | 
Cc1cccc(N)n1 | inactive | 
CCCOc1ccc(C(=O)OCCN(CC)CC)cc1N | inactive | 
CC/C=C\CCOC(=O)c1ccccc1 | inactive | 
CC(C)C(C)C | inactive | 
COC(=O)c1ccccc1Cl | inactive | 
c1coc(Cn2cccc2)c1 | inactive | 
CC/C=C/CCCCCCCCCCOC(C)=O | inactive | 
CC(O)CCCCn1c(=O)c2c(ncn2C)n(C)c1=O (configuration not stated) | inactive | 
C[C@@H]1CC[C@@]2(OC1)O[C@H]1C[C@H]3[C@@H]4CC[C@H]5C[C@@H](O)CC[C@]5(C)[C@H]4CC(=O)[C@]3(C)[C@H]1[C@@H]2C |  | -0.0442% [at 18.6 µM]
COc1cnc(NS(=O)(=O)c2ccc(N)cc2)nc1 |  | -0.0702% [at 18.6 µM]
CC(CN1CC(=O)NC(=O)C1)N1CC(=O)NC(=O)C1 (configuration not stated) | inactive | 
CC(=O)c1c(C)cc(C(C)(C)C)cc1C | inactive | 
Cc1cc(O)c(Cl)cc1C | inactive | 
C=C(C)C(=O)OCCCC | inactive | 
Cc1cc(N)no1 | inactive | 
C/C(Cl)=C/CCl | inactive | 
CC(C)(C)c1ccc(N)cc1 | inactive | 
CCCc1ccc(O)c(OC)c1 | inactive | 
C=CCOC(=O)CCCCCCCC | inactive | 
O=C(O)/C=C(\CC(=O)O)C(=O)O | inactive | 

Assay: qHTS assay to test for compound auto fluorescence at 460 nm (blue) in HEK293 cell free culture (AID 720681)
Conditions: cell-free medium, autofluorescence 405/460 nm (blue); series mostly up to 91.3 µM
Outline: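 Compounds were added to cell-free DMEM with 10% FBS and fluorescence read directly. The blue channel used 405 nm excitation and 460 nm emission, with triamterene as the reference fluorophore.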

Compound | outcome | fluorescence, % of fluorescent control
CC(C)(O)CCCC1=CCC(C=O)CC1 (configuration not stated) | inactive | 
CCOC(=O)COc1ccc2c(C)c(CCN(CC)CC)c(=O)oc2c1Cl | inactive | 
NNC(=O)OCc1ccccc1 | inactive | 
C=COCCCCO | inactive | 
C[C@@H]1NC(=O)[C@@H](N)CNC(=O)[C@H](C2CCNC(N)=N2)NC(=O)/C(=C/NC(N)=O)NC(=O)[C@H](CNC(=O)C[C@@H](N)CCCN)NC1=O (some centres not stated) | inactive | 
CC1(C)C(=O)C(C)(C)C1=O | inactive | 
COc1cc(OC)cc(OC)c1 | inactive | 
COc1cc(C(=O)NC2CCCNC2)cc(OC)c1OC (configuration not stated) | inactive | 
Cc1nc2ccc(Cl)cc2[nH]1 | inactive | 
CCN1CCN(C(=O)N[C@@H](C(=O)N[C@@H]2C(=O)N3C(C(=O)O)=C(CSc4nnnn4C)CS[C@H]23)c2ccc(O)cc2)C(=O)C1=O | inactive | 
Cc1cccc(N)n1 | inactive | 
CCCOc1ccc(C(=O)OCCN(CC)CC)cc1N | inactive | 
CC(C)=CCC/C(C)=C\C#N | inactive | 
C=C(C)C(=O)OCCOC1CC2CC1C1C=CCC21 (configuration not stated) | inactive | 
CC/C=C\CCOC(=O)c1ccccc1 | inactive | 
CC(C)C(C)C | inactive | 
COC(=O)c1ccccc1Cl | inactive | 

Compound | outcome | fluorescence, % of fluorescent control
CCCCc1ccc(Cl)cc1 | inactive | 
c1coc(Cn2cccc2)c1 | inactive | 
CC/C=C/CCCCCCCCCCOC(C)=O | inactive | 
CC(O)CCCCn1c(=O)c2c(ncn2C)n(C)c1=O (configuration not stated) | inactive | 
C[C@@H]1CC[C@@]2(OC1)O[C@H]1C[C@H]3[C@@H]4CC[C@H]5C[C@@H](O)CC[C@]5(C)[C@H]4CC(=O)[C@]3(C)[C@H]1[C@@H]2C |  | 0.012% [at 18.6 µM]
COc1cnc(NS(=O)(=O)c2ccc(N)cc2)nc1 |  | 0.0732% [at 18.6 µM]
CC(CN1CC(=O)NC(=O)C1)N1CC(=O)NC(=O)C1 (configuration not stated) | inactive | 
Cc1cc(O)c(Cl)cc1C | inactive | 
C=C(C)C(=O)OCCCC | inactive | 
Cc1cc(N)no1 | inactive | 
C/C(Cl)=C/CCl | inactive | 
CC(C)(C)c1ccc(N)cc1 | inactive | 
CCCc1ccc(O)c(OC)c1 | inactive | 
CCCCCCCC(=O)N(C)C | inactive | 
C=CCOC(=O)CCCCCCCC | inactive | 
O=C(O)/C=C(\CC(=O)O)C(=O)O | inactive | 
